{"source": "PubChem BioAssay (NCI)", "note": "Several values for one entry are separate records, joined by “and”; a condition that tells them apart may be missing. Equal values may be shown once. About 83,000 compounds went through this panel and 20% of them were active in at least one assay; those are over-represented in the sample as a whole.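 Activity criterion: percent growth below 10, measured after cells in 96-well plates were exposed to a single compound concentration for 48 hours.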 Values without a mark were called inactive. Activity calls are given as the source filed them. Starred links: 1 amine or outer side, 2 acyl side, 3 side chain; linkers in the order of their positions; H or OH if unused. Positions of bridges follow the written chain, without caps; N, C: chain ends. Non-standard residues stand in square brackets, D forms with d. Residues, ends and D or L forms follow the SMILES beside them. Chains are numbered I, II in the order given. Actinocin(9to1) = Cc1c2oc3c(C)ccc(C(=O)[*:1])c3nc-2c(C(=O)[*:2])c(N)c1=O; aThr = C[C@H](O)[C@H](N)C(=O)O; NMeV = CN[C@H](C(=O)O)C(C)C; Sar = CNCC(=O)O", "data": [{"system": "MALME-3M melanoma", "experiment": "NCI-60 one-dose screen, 48 h (100 = growth as untreated, 0 = no growth, -100 = all killed)", "conditions": "10 µM", "values": [{"smiles": "CN(C)CCC(=O)c1c[nH]c2ccccc12", "growth": "105%"}, {"smiles": "N#C/C(=C1C=C/C(=N\\O)C(Cl)=C\\1)c1ccccc1", "growth": "58.7%"}, {"smiles": "S=c1[nH]nc(Cc2ccccc2)c(=S)[nH]1", "growth": "98.3%"}, {"smiles": "CCCCCCCCCCCCCCCCCN", "growth": "98%"}, {"smiles": "Cc1cc(NCCCN(C)C)c2ccc3c(ccc4c(NCCCN(C)C)cc(C)nc43)c2n1", "growth": "-89.2% (active)"}, {"smiles": "COc1cc(C(C)(C)C)cc(OC)c1C(O)(c1c(OC)cc(C(C)(C)C)cc1OC)c1c(OC)cc(C(C)(C)C)cc1OC", "growth": "-80.8% (active)"}, {"smiles": "O=c1[nH]cc(F)c(=O)[nH]1", "growth": "53.1% and 69.9%"}, {"smiles": "Nc1ccc2cc(Br)c3ccccc3c2c1", "growth": "97.8%"}, {"smiles": "BrC/C=C/C[P+](c1ccccc1)(c1ccccc1)c1ccccc1", "growth": "60.6%"}, {"smiles": "O=C(/C(=C/c1ccccc1)CBr)c1ccccc1", "growth": "77.5%"}, {"smiles": "Cc1c2oc3c(C)ccc(C(=O)N[C@@H]4C(=O)N[C@H](C(C)C)C(=O)N5CCC[C@H]5C(=O)N(C)CC(=O)N(C)[C@@H](C(C)C)C(=O)O[C@H]4C)c3nc-2c(C(=O)N[C@@H]2C(=O)N[C@H](C(C)C)C(=O)N3CCC[C@H]3C(=O)N(C)CC(=O)N(C)[C@@H](C(C)C)C(=O)O[C@H]2C)c(N)c1=O", "note": "(I: [aThr][dV]P[Sar][NMeV] / II: [aThr][dV]P[Sar][NMeV]; ester I:1-I:C, II:1-II:C; linker I:N-II:N via Actinocin(9to1))", "growth": "-61.4% (active)"}, {"smiles": "CSc1ccc2c(c1)C(N1CCN(C)CC1)Cc1ccccc1S2", "note": "(centres undefined)", "growth": "-46.6% (active)"}, {"smiles": "CN1CCN(c2ccc3nc(-c4ccc5nc(-c6ccc(O)cc6)[nH]c5c4)[nH]c3c2)CC1", "growth": "37.9%"}]}, {"system": "MDA-MB-231 breast", "experiment": "NCI-60 one-dose screen, 48 h (100 = growth as untreated, 0 = no growth, -100 = all killed)", "conditions": "10 µM", "values": [{"smiles": "CN(C)CCC(=O)c1c[nH]c2ccccc12", "growth": "115%"}, {"smiles": "N#C/C(=C1C=C/C(=N\\O)C(Cl)=C\\1)c1ccccc1", "growth": "20.6%"}, {"smiles": "S=c1[nH]nc(Cc2ccccc2)c(=S)[nH]1", "growth": "113%"}, {"smiles": "Cc1cnc(/C=N\\NC(N)=S)c2cccc(N)c12", "growth": "34.2%"}, {"smiles": "CCCCCCCCCCCCCCCCCN", "growth": "93%"}, {"smiles": "Cc1cc(NCCCN(C)C)c2ccc3c(ccc4c(NCCCN(C)C)cc(C)nc43)c2n1", "growth": "-77.4% (active)"}, {"smiles": "COc1cc(C(C)(C)C)cc(OC)c1C(O)(c1c(OC)cc(C(C)(C)C)cc1OC)c1c(OC)cc(C(C)(C)C)cc1OC", "growth": "-85.2% (active)"}, {"smiles": "O=c1[nH]cc(F)c(=O)[nH]1", "growth": "96.2% and 84.6%"}, {"smiles": "BrC/C=C/C[P+](c1ccccc1)(c1ccccc1)c1ccccc1", "growth": "77.4%"}, {"smiles": "O=C(/C(=C/c1ccccc1)CBr)c1ccccc1", "growth": "58.3%"}, {"smiles": "Cc1c2oc3c(C)ccc(C(=O)N[C@@H]4C(=O)N[C@H](C(C)C)C(=O)N5CCC[C@H]5C(=O)N(C)CC(=O)N(C)[C@@H](C(C)C)C(=O)O[C@H]4C)c3nc-2c(C(=O)N[C@@H]2C(=O)N[C@H](C(C)C)C(=O)N3CCC[C@H]3C(=O)N(C)CC(=O)N(C)[C@@H](C(C)C)C(=O)O[C@H]2C)c(N)c1=O", "note": "(I: [aThr][dV]P[Sar][NMeV] / II: [aThr][dV]P[Sar][NMeV]; ester I:1-I:C, II:1-II:C; linker I:N-II:N via Actinocin(9to1))", "growth": "-2.13% (active)"}, {"smiles": "CSc1ccc2c(c1)C(N1CCN(C)CC1)Cc1ccccc1S2", "note": "(centres undefined)", "growth": "-11.6% (active)"}, {"smiles": "CN1CCN(c2ccc3nc(-c4ccc5nc(-c6ccc(O)cc6)[nH]c5c4)[nH]c3c2)CC1", "growth": "121%"}]}, {"system": "RXF 393 renal", "experiment": "NCI-60 one-dose screen, 48 h (100 = growth as untreated, 0 = no growth, -100 = all killed)", "conditions": "10 µM", "values": [{"smiles": "CN(C)CCC(=O)c1c[nH]c2ccccc12", "growth": "126%"}, {"smiles": "N#C/C(=C1C=C/C(=N\\O)C(Cl)=C\\1)c1ccccc1", "growth": "43.9%"}, {"smiles": "S=c1[nH]nc(Cc2ccccc2)c(=S)[nH]1", "growth": "103%"}, {"smiles": "CCCCCCCCCCCCCCCCCN", "growth": "98.7%"}, {"smiles": "Cc1cc(NCCCN(C)C)c2ccc3c(ccc4c(NCCCN(C)C)cc(C)nc43)c2n1", "growth": "-83.4% (active)"}, {"smiles": "COc1cc(C(C)(C)C)cc(OC)c1C(O)(c1c(OC)cc(C(C)(C)C)cc1OC)c1c(OC)cc(C(C)(C)C)cc1OC", "growth": "-27.4% (active)"}, {"smiles": "O=c1[nH]cc(F)c(=O)[nH]1", "growth": "63.4% and 10.7%"}, {"smiles": "Nc1ccc2cc(Br)c3ccccc3c2c1", "growth": "4.19% (active)"}, {"smiles": "BrC/C=C/C[P+](c1ccccc1)(c1ccccc1)c1ccccc1", "growth": "81.8%"}, {"smiles": "O=C(/C(=C/c1ccccc1)CBr)c1ccccc1", "growth": "71.7%"}, {"smiles": "Cc1c2oc3c(C)ccc(C(=O)N[C@@H]4C(=O)N[C@H](C(C)C)C(=O)N5CCC[C@H]5C(=O)N(C)CC(=O)N(C)[C@@H](C(C)C)C(=O)O[C@H]4C)c3nc-2c(C(=O)N[C@@H]2C(=O)N[C@H](C(C)C)C(=O)N3CCC[C@H]3C(=O)N(C)CC(=O)N(C)[C@@H](C(C)C)C(=O)O[C@H]2C)c(N)c1=O", "note": "(I: [aThr][dV]P[Sar][NMeV] / II: [aThr][dV]P[Sar][NMeV]; ester I:1-I:C, II:1-II:C; linker I:N-II:N via Actinocin(9to1))", "growth": "-45.9% (active)"}, {"smiles": "CSc1ccc2c(c1)C(N1CCN(C)CC1)Cc1ccccc1S2", "note": "(centres undefined)", "growth": "25.1%"}, {"smiles": "CN1CCN(c2ccc3nc(-c4ccc5nc(-c6ccc(O)cc6)[nH]c5c4)[nH]c3c2)CC1", "growth": "37.3%"}]}]}
